The record followed here is the supplement of paper PMC10941209.

This test relates to HFF. As to the kind of experiment: cell viability relative to DMSO control; higher = less cytotoxic. Conditions: 1 µM; 72 h. The procedure: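 Single-dose cytotoxicity screen of the MMV Pandemic Response Box at 1 uM on human foreskin fibroblasts (HFF), 72 h at 37 C. Viability measured by MTT (OD 550 nm) and normalised to the DMSO control (% survival).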
For orientation: cell viability means a read-out of living cells in per cent, often relative to untreated cells. With `COc1ccc(NS(=O)(=O)c2ccc(Cl)s2)cn1`, the cell viability is 72.2%. Next, `CCN(CC)S(=O)(=O)c1ccc(Cl)c(C(=O)Nc2sc3c(c2C#N)CCCC3)c1`: 60.2%; `Cc1ccc(C)c(OCCCCCCN2C[C@H](O)[C@@H](O)[C@H](O)[C@H]2CO)c1`: 64.6%. As for `O=C(Nc1[nH]c(=O)ncc1F)c1ccccc1`, the cell viability was 64.8%. Regarding `OB1OCc2c1ccc(Cl)c2F`, the cell viability is 68.5%.

`O=c1[nH]cnc2c1ncn2[C@H]1CC[C@@H](CO)O1`: the cell viability turned out to be 72.2%. The value for `O=C(O)c1cc(-c2ccccc2)nc2ccccc12` was 70.7%; that for `COc1cc(Cc2cnc(N)nc2N)cc(OC)c1OC` was 64.8%. With `COc1cc(NC(=O)CN2C(=O)NC(c3ccccc3)(c3ccccc3)C2=O)cc(OC)c1`, the cell viability worked out at 61%.

`CCC(C)(C)c1ccc(CC(C)CN2C[C@@H](C)O[C@@H](C)C2)cc1` (some centres not stated) yielded a cell viability of 65%. Next, `Fc1ccc2c(/C=C/c3nnn[nH]3)c[nH]c2c1`: 71.2%; `Nc1cnn(C2OC(CO)C(O)C2O)c(=O)n1` (configuration not stated): 63.5%; `CC[C@@]1(O)C(=O)OCc2c1cc1n(c2=O)Cc2cc3c([N+](=O)[O-])cccc3nc2-1`: 53.1%.

As for `COc1ccc(-n2cnc3cc(NCc4ccco4)ccc32)cc1`, the cell viability turned out to be 52%.

As for `Cc1nc(N(C)C(=O)Cc2ccc(-c3ccccn3)cc2)sc1S(N)(=O)=O`, the cell viability came to 66.3%. Consider `CN1CCN(Cc2ccc(-c3cnc4[nH]cc(-c5ccc6[nH]ccc6c5)c4c3)cc2)CC1`, for which the cell viability was 75.3%. Next, `Cc1nc(Nc2ccc(F)cc2)nc(N2CCc3ccccc3C2C)c1C` (configuration not stated): 65.9%.

Take `CC(C)(C)c1ccc(C(=O)NC(=O)N2CCCc3ccccc32)cc1`: the cell viability was found to be 63.5%. Consider `N#C/C(=C1/SC[C@H](c2ccc(Cl)cc2Cl)S1)n1ccnc1`, for which the cell viability was 74.7%. Compound `O=C(Nc1ncc(Cc2cccc3ccccc23)s1)C1CCCCC1` gave a cell viability of 58.6%. As to `COc1ccc2nc(-c3ccccc3)cc(O)c2c1`, the cell viability amounted to 75%. Next, `COc1ccc(CNC(=O)C2CCN([C@H](C)c3cccc4ccccc34)CC2)cc1`: 62.6%; `Cc1ccn2c(C(=O)NCc3ccccc3)c(C)nc2c1`: 66.8%; `CCc1oc2ccccc2c1C(=O)c1ccc(O)cc1`: 71.1%. The compound `CCCNc1ccc(S(=O)(=O)Nc2cc(C)on2)cc1` showed a cell viability of 69.3%. In turn, `Cc1c[nH]c(=O)nc1NCc1ccccc1` displayed a cell viability of 66.7%.

In turn, `CN1c2ccc(Cl)cc2N(c2ccccc2)C(=O)c2cn(Cc3ccc(CN4CCOCC4)cc3)nc21` came in with a cell viability of 68.2%. Take `COCCn1cnc2c(O)nc(Nc3ccccc3)nc21`: the cell viability was 61%. The value for `CC1(C)C[C@H]1C(=O)N/C(=C\CCCCSC[C@@H](N)C(=O)O)C(=O)O` was 71.5%; that for `O=C(O)/C=C/C=C/c1cccc(Oc2cc(Cl)cc(Cl)c2)c1` was 63.3%. Next, `Nc1nnnn1CCOc1c2[nH]c3ccc(Cl)cc3c2cc2c1[nH]c1ccc(Cl)cc12`: 65.4%. On to `Cc1ncc([N+](=O)[O-])n1CC(O)CN1CCOCC1` (configuration not stated), for which the cell viability stood at 61.1%. Consider `N=c1n(CCN2CCCCC2)c2ccccc2n1CC(O)COc1ccc(Cl)cc1Cl` (configuration not stated), for which the cell viability came to 81.4%. The compound `C/C(=N\NC(=O)C1CC1c1ccccc1)c1ccc(NC(=O)c2ccco2)cc1` (configuration not stated) gave a cell viability of 60%. Take `CONC(=N)c1ccc(-c2ccc(-c3ccc(C(=N)NOC)cc3)o2)cc1`: the cell viability amounted to 63.9%. In turn, `Clc1cc2nc(C3CCNCC3)n(Cc3ccc(CNCCc4c[nH]cn4)cc3)c2cc1Cl` gave a cell viability of 65.3%. The value for `COc1ccc(COc2cc3oc(=O)c4cc(C(C)O)ccc4c3cc2OC)cc1` (configuration not stated) was 57.3%.
